From PubChem BioAssay (NCATS) come the findings set out here.

A number with no mark means an inactive call. Records with an inconclusive call do not appear. Active and inactive are the calls of the source. Unless noted, the call rests on the fitted dose curve; in most records, active means well fitted curve in the direction sought with a large enough effect; inconclusive means small, poorly fitted or top-dose-only effect, or another doubt; inactive means no such curve, though single readings can be large; an effect the other way counts as inactive or inconclusive.

Test [1] in a line: Cell Viability - Mesenchymal (AID 546).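 Further: cells exposed to compound for 40 hours before reading.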 Conditions: mesenchymal cells viability, qHTS; activity change, negative = cytotoxicity: at 91.7 µM (top of the series). The essentials: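 In this qHTS cytotoxicity format, glomerulus-derived human mesenchymal kidney cells received compound for 40 hr, then luciferase-based ATP quantitation. Concentration-response data were fitted with the Hill equation.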

For test [2], the target named is 3',5'-cyclic-AMP phosphodiesterase 4B (Homo sapiens) (UniProt Q07343). Nature of the test: qHTS Assay for Inhibitors of PDE-IV (AID 607; active means well fitted activation curve with a large enough effect in the main read-out, with a control signal flat, not every such curve was filed as active; further: % of control where 0% means no effect). The essentials:
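ACTOne HEK293 cells carry a modified cAMP-gated CNG channel and express endogenous PDE4; plated 1000 cells/well, compounds up to 22.9 uM final. Membrane-potential dye fluorescence (ex 535/em 590) was read; parental cells received 10 uM forskolin + 100 uM RO 20-1724.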

Test [3] in a line: Cellular Toxicity (caspase-3) HepG2 (AID 654). Further: potency means the concentration at half of the fitted maximal effect.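 On caspase-3 activation: cells exposed to compound for 16 hours before reading; 0% = DMSO alone and 100% = caspase signal from 100 µM tamoxifen.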 The essentials:
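Luminescent Caspase-Glo 3/7 readout after 16 hr compound exposure of human hepatocellular carcinoma HepG2 cells at 37 °C; qHTS concentration-response, normalized DMSO = 0%, 100 uM tamoxifen = 100%; AC50 by standard Hill equation.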

The nature of test [4]: Cellular Toxicity (caspase-3) Jurkat (AID 655).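 Further: cells exposed to compound for 16 h at 37 °C before reading.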 Conditions: Jurkat caspase-3 activation, luminescence, DMSO = 0%, tamoxifen = 100%; at 92.2 µM (top of the series). The essentials: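 qHTS in human Jurkat T-cell leukemia line: 16 hr compound treatment at 37 °C, caspase-3/7 activity measured by Caspase-Glo luminescence. AC50 derived from Hill equation.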
A short description of test [5]: Cellular Toxicity (caspase-3) HUV-EC-C (AID 656). Further: potency means the concentration at half of the fitted maximal effect. The essentials: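 Concentration-dependent caspase 3/7 induction was assessed in HUV-EC-C cells exposed for 16 hours. Data scaled between DMSO and tamoxifen (100 uM) controls.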
Test [6] is described as follows: Cellular Toxicity (caspase-3) SHSY5Y (AID 657).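 Further: cells exposed to compound for 16 hours at 37 °C.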 The essentials:
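Readout: caspase-cleaved peptide-aminoluciferin substrate driving luciferase light in SH-SY5Y neuroblastoma cells after 16 h treatment. Response normalized to DMSO and 10 uM staurosporine controls.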

The nature of test [7]: Cellular Toxicity (caspase-3) BJ (AID 658).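 Further: 0% = DMSO basal and 100% = 10 µM staurosporine.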 The essentials: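 Plated BJ cells (1000/well) rested 5 hr, received compound for 16 hr at 37 °C, then Caspase-Glo 3/7 reagent for 1 hr at room temperature before luminescence reading.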
A short description of test [8]: Cellular Toxicity (caspase-3) MRC-5 (AID 659).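 Further: 0% = DMSO basal and 100% = 10 µM staurosporine.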 Conditions: Potency: caspase-3 activation. The essentials:
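Apoptosis readout in MRC-5 cells: luciferase light generated after caspase 3/7 cleaves a peptide-aminoluciferin substrate, measured post 16 hr compound incubation at 37 °C.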

Test [9] can be described thus: Cellular Toxicity (caspase-3) Mesangial (AID 660).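 Further: combined caspase 3 and 7 activity read by Caspase-Glo luminescence; cells exposed to compound for 16 h before the caspase read.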 Conditions: mesangial cells, normalized: DMSO 0%, 100 µM tamoxifen 100%; at 91.7 µM (top of the series). The essentials:
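Luminescent Caspase-Glo 3/7 readout (aminoluciferin substrate cleavage, 20 min RT) after 16 h compound exposure at 37 °C of normal human mesangial cells. Signal increase normalized between DMSO basal and 100 uM tamoxifen; Hill-equation AC50.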

A short description of test [10]: Cellular Toxicity (caspase-3) H-4-II-E (AID 663).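 Further: cells exposed to compound for 16 hr before readout.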 Conditions: H-4-II-E rat hepatoma, scaled: DMSO 0%, 100 µM tamoxifen 100%; at 92.2 µM (top of the series). The essentials:
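Caspase 3/7 activation measured in H-4-II-E cells in complete culture medium after 16 hr treatment at 37 °C, using luciferase-coupled substrate readout; AC50 values come from Hill-equation fits of normalized concentration-response data.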

A short description of test [11]: Cellular Toxicity (caspase-3) Hek293 (AID 664).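 Further: cells exposed to compound for 16 h at 37 °C before readout.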 Conditions: HEK293 caspase-3 activation; caspase-3 activation: at 92.2 µM (top of the series), DMSO = 0%, 100 µM tamoxifen = 100%. The essentials:
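Luminescent Caspase-Glo 3/7 readout (aminoluciferin release) in HEK293 cells after 16 h compound treatment, 37 °C. Normalization: DMSO = basal, 100 uM tamoxifen = 100% stimulation. Concentration-response fitted with standard Hill equation for AC50.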

A short description of test [12]: Cellular Toxicity (caspase-3) N2a (AID 665).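 Further: compound exposure lasted 16 h at 37 °C before readout.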 Conditions: Potency: caspase-3 activation. The essentials:
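Luminescent Caspase-Glo 3/7 readout in N2a mouse neuroblastoma cells after 16 h compound exposure at 37 °C. Signal scaled to DMSO (basal) and 10 uM staurosporine (100%). Concentration-response fitted with Hill equation for AC50.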

A short description of test [13]: Cellular Toxicity (caspase-3) NIH 3T3 (AID 666).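 Further: 0% = DMSO basal and 100% = 100 µM tamoxifen stimulation.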 The essentials:
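NIH 3T3, 1000 cells/well, 5 hr settle then 16 hr compound at 37°C; Caspase-Glo 3/7, 20 min RT, luminescence. DMSO = basal, 100 uM tamoxifen = 100%. Hill-equation AC50, qHTS.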

Test [14] in a line: Cellular Toxicity (caspase-3) Renal Proximal Tubule (AID 667).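 Further: cells exposed to compound for 16 hours at 37 °C before detection; 0% = DMSO basal and 100% = 10 µM staurosporine.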 Conditions: Potency: caspase-3 activation. The essentials: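 Caspase-Glo 3/7 read-out, rat primary kidney proximal tubule cells. Compound exposure 16 h, 37 °C; detection after 1 h at RT. Activity scaled to DMSO and 10 uM staurosporine.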
Test [15] has as its target Cytochrome P450 2C9 (Homo sapiens) (UniProt P11712). Nature of the test: qHTS Assay for Inhibitors and Substrates of Cytochrome P450 2C9 (AID 883). Further: nearly all actives have a fitted effect of over 60% in size. Further: potency means the concentration at half of the fitted maximal effect. The essentials:
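CYP2C9 deoxyluciferin hydroxylation, 37C, 60 min with NADPH regeneration; 10nM enzyme, 100uM Luciferin-H (KM). Glo detection reagent stopped reaction; luminescence normalized to sulphaphenazole (57uM) full inhibition.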

In test [16] the target is Cytochrome P450 3A4 (Homo sapiens) (UniProt P08684). The test is described as follows: qHTS Assay for Activators of Cytochrome P450 3A4 (AID 885). Further: nearly all actives have a fitted effect of over 65% in size. The essentials:
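CYP3A4 activity: Luciferin-PPXE O-dealkylation, 25uM substrate, 200mM KPO4, RT throughout. Read-out is luciferase luminescence; higher values reflect activation.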

Test [17] concerns the target Cytochrome P450 2C19 (Homo sapiens) (UniProt P33261). Nature of the test: qHTS Assay for Inhibitors and Substrates of Cytochrome P450 2C19 (AID 899). Further: nearly all actives have a fitted effect of over 60% in size. Further: potency means the concentration at half of the fitted maximal effect. The essentials:
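In 50mM KPO4, the reaction held 5nM enzyme and KM-level (10uM) Luciferin-H EGE; it ran 60 min at 37C after NADPH regeneration and a 10 min compound preincubation. Luminescence values were scaled to 57uM ketoconazole as complete inhibition.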

The target of test [18] is Cytochrome P450 3A4 (Homo sapiens) (UniProt P08684). Nature of the test: qHTS Assay for Inhibitors and Substrates of Cytochrome P450 3A4 (AID 884). Further: nearly all actives have a fitted effect of over 50% in size. Further: potency means the concentration at half of the fitted maximal effect. The essentials:
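Luminescent readout of luciferin produced by CYP3A4 (20 nM) dealkylation of Luciferin-PPXE, 25 uM (its KM). NADPH-driven reaction ran 60 min at RT after 10 min compound preincubation; data scaled to 57 uM ketoconazole as 100% inhibition.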

Test [19] concerns the target Cytochrome P450 2D6 (Homo sapiens) (UniProt P10635). The test is described as follows: qHTS Assay for Inhibitors and Substrates of Cytochrome P450 2D6 (AID 891).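 Further: luciferin methyl ether substrate demethylated by CYP2D6 with NADPH regeneration; on the % scale 0 is the no-effect control and ±100 the full control effect; nearly all actives have a fitted effect of over 60% in size.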 The essentials: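 Luminescent read-out of luciferin formed by 5 nM human CYP2D6 demethylating 30 uM Luciferin-ME EGE (Km level) over 60 min at room temperature after NADPH regeneration addition. Data normalized to full inhibition by 1.43 uM quinidine.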

Test [20] is described as follows: qHTS Assay for Identification of Small Molecule Antagonists for NFkB Signaling Pathway (AID 895; active means well fitted inhibition curve with a large enough effect in the signal ratio, with a control signal flat, not every such curve was filed as active; the % refers to the signal ratio; further: on the % scale 0 is the no-effect control and ±100 the full control effect). The essentials:
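NFkB-bla ME-180 cervical carcinoma cells with beta-lactamase reporter under NFkB response element; compounds added, then TNF alpha at 10 pM final (EC50), 5 h at 37 C. LiveBLAzer substrate 2 h, room temperature; emission 460/530 nm at 405 nm excitation.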

Sequence of 3',5'-cyclic-AMP phosphodiesterase 4B (Homo sapiens) (Q07343 whole entry, looked up): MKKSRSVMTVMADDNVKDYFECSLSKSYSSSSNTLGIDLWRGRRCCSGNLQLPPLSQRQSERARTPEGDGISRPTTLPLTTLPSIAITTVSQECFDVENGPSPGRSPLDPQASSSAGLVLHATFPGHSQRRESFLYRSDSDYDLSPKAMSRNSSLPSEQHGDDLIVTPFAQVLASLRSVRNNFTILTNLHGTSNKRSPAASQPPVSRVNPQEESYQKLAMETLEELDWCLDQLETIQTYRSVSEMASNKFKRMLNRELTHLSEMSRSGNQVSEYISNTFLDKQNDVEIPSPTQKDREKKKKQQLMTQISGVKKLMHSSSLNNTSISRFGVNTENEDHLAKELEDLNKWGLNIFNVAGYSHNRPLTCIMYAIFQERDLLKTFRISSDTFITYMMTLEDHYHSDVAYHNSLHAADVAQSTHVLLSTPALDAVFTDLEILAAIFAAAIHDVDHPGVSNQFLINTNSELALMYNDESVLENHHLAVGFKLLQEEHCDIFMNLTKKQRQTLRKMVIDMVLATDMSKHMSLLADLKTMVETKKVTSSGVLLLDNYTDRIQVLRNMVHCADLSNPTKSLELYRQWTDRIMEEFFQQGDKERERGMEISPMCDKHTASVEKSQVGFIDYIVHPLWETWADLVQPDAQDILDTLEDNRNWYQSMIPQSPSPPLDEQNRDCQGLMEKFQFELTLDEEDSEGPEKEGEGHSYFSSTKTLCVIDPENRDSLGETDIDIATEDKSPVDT
Sequence of Cytochrome P450 3A4 (Homo sapiens) (P08684 whole entry, looked up): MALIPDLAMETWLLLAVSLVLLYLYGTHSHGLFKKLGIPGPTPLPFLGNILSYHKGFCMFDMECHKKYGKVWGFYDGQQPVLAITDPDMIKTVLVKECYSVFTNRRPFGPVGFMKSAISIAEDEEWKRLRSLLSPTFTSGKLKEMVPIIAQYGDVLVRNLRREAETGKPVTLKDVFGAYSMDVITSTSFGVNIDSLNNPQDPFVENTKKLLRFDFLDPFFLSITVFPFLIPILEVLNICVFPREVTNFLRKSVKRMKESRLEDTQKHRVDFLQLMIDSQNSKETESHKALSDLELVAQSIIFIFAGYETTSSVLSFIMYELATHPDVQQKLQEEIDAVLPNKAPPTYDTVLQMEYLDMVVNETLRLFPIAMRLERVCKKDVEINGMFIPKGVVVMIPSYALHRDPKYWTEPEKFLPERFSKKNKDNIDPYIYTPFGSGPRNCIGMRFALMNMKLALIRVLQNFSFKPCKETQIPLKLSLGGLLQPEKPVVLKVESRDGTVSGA
Sequence of Cytochrome P450 2C19 (Homo sapiens) (P33261 whole entry, looked up): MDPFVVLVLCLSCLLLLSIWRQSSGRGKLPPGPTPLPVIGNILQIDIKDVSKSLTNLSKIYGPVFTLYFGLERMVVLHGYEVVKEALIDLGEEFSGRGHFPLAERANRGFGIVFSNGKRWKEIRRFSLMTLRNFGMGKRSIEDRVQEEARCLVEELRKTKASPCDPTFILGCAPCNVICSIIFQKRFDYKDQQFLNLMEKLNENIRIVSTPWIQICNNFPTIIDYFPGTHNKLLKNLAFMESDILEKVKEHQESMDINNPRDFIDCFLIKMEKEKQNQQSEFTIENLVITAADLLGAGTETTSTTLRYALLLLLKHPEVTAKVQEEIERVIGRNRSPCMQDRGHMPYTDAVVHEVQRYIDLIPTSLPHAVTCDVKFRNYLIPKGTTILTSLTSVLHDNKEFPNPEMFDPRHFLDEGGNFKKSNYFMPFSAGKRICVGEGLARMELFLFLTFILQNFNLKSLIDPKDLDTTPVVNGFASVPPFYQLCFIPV
Sequence of Cytochrome P450 2C9 (Homo sapiens) (P11712 whole entry, looked up): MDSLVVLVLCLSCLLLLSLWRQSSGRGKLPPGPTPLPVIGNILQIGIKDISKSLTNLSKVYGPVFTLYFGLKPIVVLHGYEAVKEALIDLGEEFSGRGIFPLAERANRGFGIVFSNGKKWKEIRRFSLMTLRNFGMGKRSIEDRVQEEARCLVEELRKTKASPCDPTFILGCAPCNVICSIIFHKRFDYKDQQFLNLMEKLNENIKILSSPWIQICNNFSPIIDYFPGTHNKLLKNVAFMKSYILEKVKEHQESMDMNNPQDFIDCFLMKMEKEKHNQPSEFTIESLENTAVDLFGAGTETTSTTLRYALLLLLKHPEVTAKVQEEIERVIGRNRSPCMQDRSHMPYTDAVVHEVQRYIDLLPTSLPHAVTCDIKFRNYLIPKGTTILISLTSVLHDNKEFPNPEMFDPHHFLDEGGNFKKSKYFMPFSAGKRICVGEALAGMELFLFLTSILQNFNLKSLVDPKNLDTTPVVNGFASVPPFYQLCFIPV
Sequence of Cytochrome P450 2D6 (Homo sapiens) (P10635 whole entry, looked up): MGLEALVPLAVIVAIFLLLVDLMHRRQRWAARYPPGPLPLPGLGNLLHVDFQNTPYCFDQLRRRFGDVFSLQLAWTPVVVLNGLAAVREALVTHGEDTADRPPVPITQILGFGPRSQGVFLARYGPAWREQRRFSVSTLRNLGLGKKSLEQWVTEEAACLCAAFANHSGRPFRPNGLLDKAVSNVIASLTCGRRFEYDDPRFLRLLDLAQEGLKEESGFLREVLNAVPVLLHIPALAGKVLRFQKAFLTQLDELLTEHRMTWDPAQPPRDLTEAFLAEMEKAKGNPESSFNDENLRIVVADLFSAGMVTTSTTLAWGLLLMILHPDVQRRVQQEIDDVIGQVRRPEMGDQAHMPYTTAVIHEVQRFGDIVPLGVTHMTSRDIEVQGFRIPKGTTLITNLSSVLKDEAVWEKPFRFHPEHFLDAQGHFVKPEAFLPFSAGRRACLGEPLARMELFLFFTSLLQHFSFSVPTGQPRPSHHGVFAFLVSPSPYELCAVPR

For `O=c1cc(-c2ccc(O)cc2)oc2cc(O)cc(O)c12`, the Potency entry in [1], in test [3], in [5], in test [8], in [11] and in test [12] was “inactive” each time. Besides, the Potency result in test [14] and in [15] was “inactive” each time. Besides, the molecule was called inactive in test [2], in test [6], in [7], in test [13] and in [16]. In addition, the caspase-3 activation is 8.24% in [4], -2.47% in test [9] and 9.21% in test [10]. In addition, in [17], the Potency is 7.94 µM (active).
As for `CC/C(=C(\c1ccccc1)c1ccc(OCCN(C)C)cc1)c1ccccc1`, the activity change, negative = cytotoxicity in [1] is -91.4% (active). The Potency was 50.1 µM (active) in [3] and 63.1 µM (active) in test [5]. The caspase-3 activation in test [11] is 147% (active). Besides, the molecule was called inactive in test [13].
`CN(C)CCC(c1ccccc1)c1ccccn1` (stereo unspecified): the Potency entry in test [1], in [3], in test [5], in test [8], in [11] and in test [12] was “inactive” throughout. For the same molecule, the Potency result in [14] and in [18] was “inactive” throughout. The caspase-3 activation was 1.03% in [4], 0.331% in [9] and 1.53% in [10]. In addition, the molecule was called inactive in test [6], in test [7] and in test [13].
For the molecule `CCN(CC)CCNC(=O)c1ccc(N)cc1`, the outcome in test [2] was inactive.
Same read-out and setting: the value for `C[N+](C)(C)CC(=O)O` was “inactive”.
In the case of `CC(=O)c1ccc(S(=O)(=O)NC(=O)NC2CCCCC2)cc1`, the Potency entry in test [1], in [3], in [5], in test [8], in [11] and in test [12] was “inactive” in each case. For the same molecule, the Potency entry in test [14], in [15], in test [18], in test [19], in [20] and in [17] was “inactive” each time. The molecule was called inactive in [2], in test [6], in test [7] and in test [13]. Moreover, the caspase-3 activation in test [4] was 0.00348%; in test [9], 0.0312%; in test [10] it was 1.08%.
For `C[N+](C)(C)CCCCCC[N+](C)(C)C`, the call in [2] was inactive. The Potency result in [15] and in test [18] was “inactive” in each case.
Take `O=C1NC(=O)C(c2ccccc2)(c2ccccc2)N1`: the Potency result in [1], in test [3], in test [5], in [8], in test [11] and in test [12] was “inactive” in each case. For the same molecule, the Potency entry in [14] and in test [18] was “inactive” each time. Besides, the molecule was called inactive in test [2], in test [6], in [7] and in test [13]. Moreover, the caspase-3 activation in test [4] is 1.33%; in [9], 0.351%; in test [10], 0.679%.
For `C[C@@H](O)[C@H]1C(=O)N2C(C(=O)O)=C(S[C@@H]3CN[C@H](C(=O)N(C)C)C3)[C@H](C)[C@H]12`, the call in [2] was inactive.
Regarding `c1cc(-c2sc(-c3ccncc3)c(-c3ccncc3)c2-c2ccncc2)ccn1`, the molecule was called inactive in [2]. Besides, the Potency was 2 µM (active) in test [15], 0.316 µM (active) in [18] and 1.58 µM (active) in [17]. For the same molecule, in [16], the activity change, positive = activation is -102% [at 11.4 µM].
